“And” between values parts separate entries of the source, which are not always exact repeats. Identical values can stand only once. Counter-ions that a name gives are not always drawn. ± gives the standard deviation of the averaged measurements.
What follows are compounds tested on Molm13 (assay: cell viability relative to DMSO control (bortezomib = 0%); higher = less growth inhibition). Conditions: 10 nM; 72 h.
Procedure, shortened: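 Cell viability was assessed by CellTiter-Glo luminescence. Acute myeloid leukemia cells were seeded at 1000 cells per well in 50 µL on a 384-well library of 679 compounds at a single 10 nM dose for 72 h. Per-plate linear regression set DMSO-treated cells at 100% and positive-control-treated cells at 0%.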
Work on `COc1cc2ncnc(Nc3ccc(O)cc3)c2cc1OC` [Janex 1] yielded a cell viability of 101 ± 12%.
`N#Cc1c(NC(=O)c2cccc3ccccc23)sc2c1CCCC2` was tested, and the cell viability was 102 ± 21%.
For `CN(C)Cc1cccc(N/C(=C2\C(=O)Nc3cc(C(N)=O)ccc32)c2ccccc2)c1`, the cell viability was 114 ± 4.6%.
`Cc1ncc(CO)c(CO)c1O` [Pyridoxine] gave a cell viability of 95.3 ± 26%.
`CCS(=O)(=O)c1cccc(-c2cc(C(=O)NC3CCN(C)CC3)c(C)c3[nH]c4ncc(C)cc4c23)c1` gave a cell viability of 75.1 ± 5.3%.
`O=C1NC(=O)/C(=C/c2ccc(-c3ccc(F)cc3O)o2)S1` gave a cell viability of 106 ± 2.7%.
`CS(=O)(=O)c1ccc(-c2nc(-c3ccc(F)cc3)c(-c3ccncc3)[nH]2)cc1` showed a cell viability of 108 ± 14%.
For `Cc1cnc(-c2cnc(NCCNc3ccc(C#N)cn3)nc2-c2ccc(Cl)cc2Cl)[nH]1`, the cell viability was 104% and 111%.
In the case of `Cc1nc(Nc2ncc(C(=O)Nc3c(C)cccc3Cl)s2)cc(N2CCN(CCO)CC2)n1` [Dasatinib monohydrate], the cell viability is reported as 80.8 ± 25%.
Compound `CC(=O)CC(c1ccccc1)c1c(O)c2ccccc2oc1=O` (stereo unspecified) [Warfarin sodium] has a cell viability of 105 ± 6.5%.
Compound `COc1ccc(C2CC(=O)c3c(O)cc(OC4OC(COC5OC(C)C(O)C(O)C5O)C(O)C(O)C4O)cc3O2)cc1OC` (stereo unspecified) [Methyl hesperidin] has a cell viability of 109 ± 12%.
For `O=C(O)c1cc(O)c2c(c1)[C@@H]([C@H]1c3cc(C(=O)O)cc(O)c3C(=O)c3c(O[C@@H]4O[C@H](CO)[C@@H](O)[C@H](O)[C@H]4O)cccc31)c1cccc(O[C@@H]3O[C@H](CO)[C@@H](O)[C@H](O)[C@H]3O)c1C2=O` [Sennoside B], the cell viability was 101 ± 12%.
`CS(=O)(=O)N1CCN(Cc2cc3nc(-c4cccc5[nH]ncc45)nc(N4CCOCC4)c3s2)CC1` was tested, and the cell viability was 89.9 ± 12%.
`COc1cc2c(Oc3ccc4[nH]c(C)cc4c3F)ncnc2cc1OCCCN1CCCC1` [Cediranib (AZD2171)] was tested, and the cell viability was 107 ± 23%.
`COc1cc2nccc(Oc3ccc(NC(=O)Nc4ccc(F)cc4F)c(F)c3)c2cc1OC` gave a cell viability of 98.1 ± 2.7%.
`C=CC(=O)Nc1cccc(Nc2nc(Nc3ccc(Oc4ccnc(C(=O)NC)c4)cc3)ncc2F)c1` gave a cell viability of 114 ± 24%.
Work on `Cn1cc(C2=C(c3cn(CCCSC(=N)N)c4ccccc34)C(=O)NC2=O)c2ccccc21` [Ro 31-8220 Mesylate] yielded a cell viability of 108 ± 2.3%.
`CNC(=O)c1cc(Oc2ccc(NC(=O)Nc3ccc(Cl)c(C(F)(F)F)c3)cc2)ccn1` [Sorafenib tosylate] gave a cell viability of 63.1 ± 6.6%.
With `Cc1cc(Nc2nn(-c3ccccc3)c(=O)c3ccccc23)n[nH]1` [Phthalazinone pyrazole] the cell viability was 94.1 ± 9.4%.
`CS(=O)(=O)CCNCc1ccc(-c2ccc3ncnc(Nc4ccc(OCc5cccc(F)c5)c(Cl)c4)c3c2)o1` [Lapatinib ditosylate monohydrate] was tested, and the cell viability was 137 ± 32%.
For `CCOc1cc(/C=C(\C#N)C(N)=O)cc(CSc2ccccc2)c1O`, the cell viability was 101 ± 44%.
For `O=C(NOCC1CC1)c1cc(Br)c(F)c(F)c1Nc1ccc(I)cc1Cl`, the cell viability was 110 ± 11%.
With `Cn1cc(-c2ccc3nnc(Sc4ccc5ncccc5c4)n3n2)cn1` the cell viability was 127 ± 6.4%.
For `O=C1NC(=O)[C@@H](c2cn3c4c(cccc24)CCC3)[C@@H]1c1c[nH]c2ccccc12` [Tivantinib (ARQ 197)], the cell viability was 105 ± 3.9%.
For `COc1ccc2c3n(c(=NC(=O)c4cccnc4)nc2c1OC)CCN3`, the cell viability was 88.7 ± 7%.
`C[C@@H](Oc1cc(-c2cnn(C3CCNCC3)c2)cnc1N)c1c(Cl)ccc(F)c1Cl` was tested, and the cell viability was 107 ± 16%.
For `CN(C)C(=O)c1ccc(S(=O)(=O)c2ccc(NC(=O)[C@@](C)(O)C(F)(F)F)c(Cl)c2)cc1`, the cell viability was 97 ± 12%.
Work on `Cc1ccc(S(=O)(=O)/C=C/C#N)cc1` yielded a cell viability of 87.5 ± 24%.
With `COc1cc2ccc(=O)oc2cc1O` [Scopoletin] the cell viability was 102.2 ± 0.33%.
With `CN(C)C/C=C/C(=O)Nc1cc2c(Nc3ccc(F)c(Cl)c3)ncnc2cc1O[C@H]1CCOC1` [Afatinib (BIBW2992) Dimaleate] the cell viability was 108 ± 11%.
`O=c1c(O)c(-c2cc(O)c(O)c(O)c2)oc2cc(O)cc(O)c12` [Myricetin] was tested, and the cell viability was 106 ± 20%.
`Nc1ncnc2c1ncn2[C@@H]1O[C@H](COP(=O)(O)O)[C@@H](O)[C@H]1O` [Adenosine 5'-monophosphate] was tested, and the cell viability was 96 ± 7.5%.
`C#Cc1cccc(Nc2ncnc3cc4c(cc23)OCCOCCOCCO4)c1` [Icotinib Hydrochloride] was tested, and the cell viability was 100 ± 4.9%.
`CCS(=O)(=O)N1CC(CC#N)(n2cc(-c3ncnc4[nH]ccc34)cn2)C1` was tested, and the cell viability was 122 ± 31%.
Work on `CC(C)n1nc(-c2cc3cc(O)ccc3[nH]2)c2c(N)ncnc21` yielded a cell viability of 103 ± 11%.
Work on `CCc1cnn2c(NCc3ccc[n+]([O-])c3)cc(N3CCCC[C@H]3CCO)nc12` yielded a cell viability of 93.2 ± 28%.

Source: the supplement of paper PMC8699584
